# Measurements taken from PubChem BioAssay (NCATS).
# Inconclusive results are not listed. The source made the active and inactive calls. Calls follow the shape of the full dose curve.
# Experiment: Primary qHTS to identify inhibitors of SARS-CoV-2 cell entry (AID 1645846); also: nearly all actives have a fitted effect of over 45% in size
# Conditions: SARS-CoV-2 pseudovirus cell entry assay, luminescence; activity change, negative = inhibition: at 57.1 µM (top of the series) unless noted; series mostly up to 57.1 µM
# Outline: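 Entry measured by luciferase signal 48 h after adding SARS-CoV-2-S pseudotyped MLV particles to HEK293-ACE2 cells preincubated 1 h with compounds. Normalisation: bald particles and spike particles.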
Structure (SMILES),outcome,"activity change, negative = inhibition [%]"
CCOC(=O)c1ccccc1C(=O)OCC,inactive,
O=S(=O)(O)c1cc(O)ccc1O,,-12.6
CCNCC(O)c1cccc(O)c1 (configuration not stated),,-13.6
Cc1ccccc1-n1c(CF)nc2ccc(N)cc2c1=O,,-3.31
COc1cc2c(cc1OC)[C@@]13CCN4CC5=CCO[C@H]6CC(=O)N2[C@H]1[C@H]6[C@H]5C[C@H]43,,-18.2
CC[N+](C)(CC)CCOC(=O)C(O)(c1ccccc1)c1ccccc1,,-7.01
O=C(O)C(Cl)(Cl)Cl,,-27.9
